Source: PubChem BioAssay (several laboratories)
MsrA act: activators of bovine methionine sulfoxide reductase A; activation, % at 10.6 µM; hit rate 0.3% among 360,000; purified bovine MsrA, absorbance read-out; in the data active means activation above about 7.5%;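 further: 0% = vehicle and 100% = reference activator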
MsrA inh: inhibitors of bovine MsrA | purified bovine MsrA, absorbance read-out | inhibition, % at 15.5 µM | AID 651718 | hit rate 0.75% among 360,000; in the data active means inhibition above about 4.5%;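 further: 0% = vehicle wells with enzyme and 100% = reference inhibitor wells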
NPR1 activator: GC-A (human) enzyme activation. HEK293 GC-A cells, cGMP TR-FRET, EC30 ANP; 0% at EC30 ANP, 100% saturating ANP. P16066. hit rate 0.14% among 370,000. activation, % at 10 µM; in the data active means activation above about 40%
GC-B act: GC-B (human) receptor activation; activation, % at 10 µM; P20594; hit rate 0.11% among 370,000; HEK293-GC-B cells, CNP EC30, cGMP TR-FRET; 0% at EC30 CNP, 100% saturating CNP;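 active means activation at 10 µM reaching about 35% in either raw or pattern-adjusted values, limit read from the data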
MsrA act confirm: bovine methionine sulfoxide reductase A activation confirmed; hit rate 12% among 1,000; activation, % at 10.6 µM; purified bovine MsrA, absorbance read-out; shares compounds with MsrA act; AID 602270; in the data active means activation above about 4%;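 further: enzyme coupled to thioredoxin and thioredoxin reductase with NADPH; 0% = vehicle wells and 100% = reference activator wells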
* marks the source's active call; other numbers are inactive results; nt = not tested or not shown. Only some compounds are listed: those with a hit (about 1.2% of all), similar ones and a draw of the others.

SMILES	MsrA act	MsrA inh	NPR1 activator	GC-B act	MsrA act confirm
NC(=S)Nc1ccc2c(c1)OCO2	15*	-1	0	3	-3
O=C1CN(C(=O)c2ccc(Br)o2)C(c2ccccc2)c2cc(F)ccc2N1 (configuration not stated)	12*	0	-14	-7	-3
O=C(N[C@@H](Cc1cccnc1)C(=O)N1CCC[C@H]1C(=O)NC1CCCC1)c1ccccc1	nt	0	-7	-1	nt
O=C(COC(=O)c1ccc([N+](=O)[O-])s1)NCc1ccccc1	8.4*	0	-4	0	2
O=C(C[C@H]1C[C@@H]2c3cc(NS(=O)(=O)c4ccccc4)ccc3O[C@@H]2[C@H](CO)O1)N1CCOCC1	14*	1	1	-2	-6
COc1cccc(CNC(=O)Cn2c(-c3ccccc3)cc(C(C)=O)c2C)c1OC	nt	nt	0	-5	nt
CC(C)NCC(O)c1ccc(NS(C)(=O)=O)cc1 (configuration not stated)	7.8*	3	0	-1	-3
Cc1cc(C)cc(NC(=S)N2CCCC2)c1	12*	1	4	0	-3
CCCN1C(=O)N(C)C(N(O)C(=O)NC)C1(C)C (configuration not stated)	14*	1	-3	-12	0
Cc1ccc(NC(=S)NNC(=O)CSc2nc3sc4c(c3c(=O)n2-c2ccccc2)CCCC4)cc1	nt	nt	-4	-3	nt
CCn1c2ccccc2c2cc(NC(=O)COC(=O)c3ccc(F)cc3Cl)ccc21	nt	nt	0	-9	nt
O=c1c2ccc(F)cc2sn1-c1ccccc1	13*	1	12	4	8.0*
Cn1cnc([N+](=O)[O-])c1S(=O)(=O)c1cccc(Cl)c1	-4	-1	3	22	nt
COC(=O)[C@]12C[C@H](CC(=O)NCCc3ccccc3OC)C(=O)N(CCC3=CCCCC3)C1=C[C@H](COCc1ccccc1)O[C@@H]2C	nt	1	1	-2	nt
C=CCn1c(Cc2cccs2)nnc1SCC(=O)Nc1cccc2ccccc12	nt	nt	-7	4	nt
Cc1c(Cl)cccc1-c1ccc(CNCc2ccccn2)o1	7.7*	1	-3	-3	-1
CC(C)NC[C@@H](O)c1ccc(O)c(O)c1	-6	-1	1	0	nt
COC(=O)[C@]12C[C@H](CC(=O)NCc3cccc(C(F)(F)F)c3)C(=O)N(Cc3ccco3)C1=C[C@H](COCc1ccccc1)O[C@@H]2C	nt	nt	-3	1	nt
CCCCOC(=O)Nc1ccccc1C(=O)N1CCCC1	15*	1	3	7	0
CCOC(=O)c1ccc(Nc2c(CC)c(C)nc3ncnn23)cc1	-5	3	3	3	nt
COC(=O)c1sccc1NC(=O)CSc1ccccc1NS(=O)(=O)c1ccccc1Cl	8.3*	1	-2	6	-5
CCOc1ccc(S(=O)(=O)N2CCCC(C(=O)NCc3cccnc3)C2)cc1 (configuration not stated)	8.9*	-1	1	-5	-2
O=C(COC(=O)c1ccc([N+](=O)[O-])s1)Nc1cccc(S(=O)(=O)NC2=NCCCCC2)c1	9.8*	3	1	-3	4.4*
Cc1ccc(C(=O)OCc2nnc(-c3ccccc3)o2)s1	-5	1	2	-3	nt
Cc1ccc(-n2sc3cc(F)ccc3c2=O)c(C)c1	14*	-1	12	11	3
SMILES	MsrA act	MsrA inh	NPR1 activator	GC-B act	MsrA act confirm
C=CCNC(=O)c1nc2ccccc2s1	9.6*	-1	6	7	-1
CCOc1ccc(C(=O)CSc2nnc(SCc3ccc(Cl)cc3)s2)cc1	nt	nt	-1	-5	nt
COc1cc(-c2nc(=S)[nH][nH]2)cc(OC)c1OC	8.1*	-1	3	1	4.8*
Fc1ccc(C(c2ccc(F)cc2)N2CCN(C/C=C/c3ccccc3)CC2)cc1	8.4*	-1	-1	1	-2
CC(C)NC(=O)N(C)C[C@@H]1OCc2cn(nn2)CCCC(=O)N([C@H](C)CO)C[C@H]1C	13*	0	2	-2	-2
COC(=O)c1ccc2nc(-c3ccccc3)c(Cc3ccc(C)cc3)n2c1	-2	0	30	39*	nt
O=C(COC(=O)c1ccc([N+](=O)[O-])s1)NC(c1ccccc1)c1ccccc1	17*	2	-2	-3	6.0*
